Source: PubChem
The list is not random: actives were taken first. Their share in the collection is about 21%.
NS1 function inh = blocks influenza NS1 protein function | AID 2326 | Potency, µM (highest dose often 46.1 µM), without a hit: at the highest dose activity, positive = more growth | 0.4% of 270,000 active; calls by dose curve; further: potency means the concentration at half of the fitted maximal effect; actives are rising curves; nearly all actives have a fitted effect of over 50% in size
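OD600 was taken as the measure of yeast growth restored by compound in an NS1-expressing S. cerevisiae strain. Cells had been washed out of glucose medium and diluted 1:100 into galactose -URA medium, pH 6.0.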
Sm TGR block = blocks Schistosoma mansoni thioredoxin glutathione reductase. 3% of 360,000 active. purified TGR, DTNB reduction, TNB absorbance 405 nm. Q962Y6. Potency, µM (highest dose often 114 µM), for inactives: at the highest dose activity change, negative = inhibition, hits mostly inhibitors. AID 485364; further: potency means the concentration at half of the fitted maximal effect; on the % scale 0 is the no-effect control and ±100 the full control effect; nearly all actives have a fitted effect of over 60% in size
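Kinetic colorimetric format: TGR-catalysed, NADPH-driven DTNB reduction monitored via TNB absorbance. Enzyme dispensed at 20 nM; compound exposure 15 min at room temperature before reaction start.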
Pf growth 48h = inhibits P. falciparum growth in the first generation, 48 h | Potency, µM (highest dose often 28.7 µM), for inactives: at the top dose activity change, negative = inhibition, most hits filed as inhibitors | AID 504832 | P. falciparum luciferase growth in erythrocytes, 48 h | 5.9% of 310,000 active; further: potency means the concentration at half of the fitted maximal effect; on the % scale 0 is the no-effect control and ±100 the full control effect
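Read-out is firefly luciferase luminescence from an integrated reporter in P. falciparum, so falling signal marks reduced parasite growth. Infected erythrocytes were at 2% hematocrit and 0.1% parasitemia (final) in Albumax-supplemented RPMI 1640.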
Shiga inhibitor = blocks Shiga toxin action in Vero cells; Vero cells, Shiga toxin protein synthesis inhibition reporter; inhibition, % at 38.7 µM; 9.2% of 290,000 active; in the data active means inhibition mostly above about 28%, no sharp cut-off; inactive means mostly below about 43%; further: 0% is about no effect
Cycloheximide cs = counter-screen hit for Shiga toxin inhibitors, cycloheximide; cell reporter, cycloheximide protein synthesis inhibition counterscreen; max response, %; 12% of 300,000 active; in the data active means max response mostly above about 13%, no sharp cut-off; inactive means mostly below about 14%; further: read at 38.3 µM for the half of the compounds with a filed dose; 0% is about no effect
Pf growth 96h = P. falciparum growth inhibition at 96 hour, primary screen for plastid delayed-death inhibitors; P. falciparum luciferase reporter growth, 96 h; Potency, µM (top dose mostly 28.7 µM), without a hit: at the highest dose activity change, negative = inhibition, actives largely listed as inhibitors; 6.9% of 320,000 active; AID 504834; further: potency means the concentration at half of the fitted maximal effect; on the % scale 0 is the no-effect control and ±100 the full control effect
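Luminescence readout: decreased luciferase signal marks inhibited growth of reporter-expressing P. falciparum in infected red cells (2% hematocrit, 0.05% parasitemia final), exposed to compound two generations (96 h, 37 C, 5% CO2).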
Active calls of the source: *; ? = inconclusive; / = no result shown; [ ] = remark or other dose. Unless noted, the call rests on the fitted dose curve; in most records, active means well fitted curve in the direction sought with a large enough effect; inconclusive means small, poorly fitted or top-dose-only effect, or another doubt; inactive means no such curve, though single readings can be large; an effect the other way counts as inactive or inconclusive.

SMILES	NS1 function inh	Sm TGR block	Pf growth 48h	Shiga inhibitor	Cycloheximide cs	Pf growth 96h
Cc1ccc(N=C2NC(=O)/C(=C/c3cn(C)c4ccccc34)S2)cc1C	?	-4.4%	?	-3.8	-1.9	4.65µM*
O=C(Nc1ccccc1Cl)ON=C1c2ccccc2-c2ccccc21	-55.3%	7.5%	41.4%	44.5*	23.2*	65.4%
CNS(=O)(=O)c1ccc(NC(=O)c2csc(C)c2)cc1	5.5%	-22.5%	9.3%	36.4*	23.5*	?
CCOC(=O)C1CCN(C(=O)Cn2nc(C)n3nc(-c4ccc(CC)cc4)cc3c2=O)CC1	3.8%	-15.7%	16.0%	-7.3	-3.5	9.3%
Cc1ccc(Nc2c(N)c(=O)oc3ccccc23)cc1	-3.5%	0.9%	?	57.1*	21.9*	-23.1%
CCOc1ccccc1C1C(C(N)=O)=C(C)Nc2nc(-c3cccc(C)c3)nn21 (stereo not given)	-14.6%	39.8µM*	?	-12.7	-5.1	/
CCOc1cccc(C(=O)Nc2cc(-c3nn4c(C)nnc4s3)ccc2C)c1	-33.4%	-0.4%	12.9%	-6.6	-5.4	-80.7%
S=C(NCc1ccccc1)Nc1ccc2ccccc2c1	13.9%	-5.0%	19.9%	101.9*	76.1*	?
COc1ccc(-c2cc3nc(C)cc(N)n3n2)cc1	-32.2%	-1.0%	139.3%	73.3	14.5*	122.0%
C/C(=C\C(=O)c1ccc(Br)cc1)NNC(=O)c1ccc(O)cc1	14.2%	?	-1.2%	50.0*	27.0*	-15.6%
O=C1C(NS(=O)(=O)c2cccs2)=C(N2CCN(c3ccccc3)CC2)C(=O)c2ccccc21	10.4%	-35.7%	?	44.1*	11.3	/
Cc1cc(O)c2c(c1)C(=O)C13C(=C2O)C(=O)[C@H]2[C@@H](O)[C@@H]1[C@H]1[C@H](O)[C@@H]3C(=O)C3=C(O)c4c(O)cc(C)cc4C(=O)C312 (stereo not given in full)	/	?	4.15µM*	/	/	3.29µM*
CCC(C)n1c(=N)c(C(=O)NC2CCCCC2)cc2c(=O)n3ccccc3nc21 (stereo not given)	/	-1.7%	/	/	/	/
O=C(COC(=O)CNC(=O)C1CCCCC1)Nc1ccc(Cl)cc1F	/	-7.4%	4.3%	-13.5	-0.9	24.1%
CCOc1ccccc1C1C2=C(COC2=O)Nc2cc3c(cc21)OCO3 (stereo not given)	1.8%	0.5%	?	-14.3	-1.9	10.4µM*
Fc1cccc(F)c1-c1nc(-c2ccc(Cl)cc2)no1	2.4%	9.4%	447.1%	62.8*	56.0*	202.2%
CC1(C)CC(=O)C(Sc2ccccc2)=C(O)C1	-1.5%	10µM*	31.7%	0.8	10.7	-8.1%
Cc1ccc(N2CC(C(=O)NCc3nnnn3-c3ccc(C)c(C)c3)CC2=O)cc1C (stereo not given)	/	3.6%	/	/	/	/
CC1(C)CC(=O)c2c(-c3cccs3)n[nH]c2C1	-33.0%	-1.5%	33.9%	89.5*	18.3*	26.8%
Cc1ccc(S(=O)(=O)N2CCN(c3nc(CN4CCCC4)nc4sc(C)c(C)c34)CC2)cc1	/	2.7%	4.65µM*	/	/	?
CCn1cc(C(=O)N(C)Cc2ccccc2)c(=O)c2cc(S(=O)(=O)N3CCc4ccccc4C3)ccc21	/	18.6%	/	/	/	/
CC(=O)OCC(NC(=O)C(C)NC(=O)OC(C)(C)C)C1OC(n2cc(C)c(=O)[nH]c2=O)C(OC(C)=O)C1OC(C)=O (stereo not given)	/	/	/	-9.2	8.3	/
COc1ccc(Cn2c(=N)c(C(=O)NC3CCCCC3)cc3c(=O)n4ccccc4nc32)cc1	-12.6%	13.9%	4.65µM*	38.2	14.1	1.85µM*
Cc1ccc(CNC(=O)C(C)n2c(=O)cc(C(F)(F)F)c3c(C)nn(C)c32)cc1 (stereo not given)	/	-7.4%	/	/	/	/
COc1ccc(Cl)cc1NC(=S)NCCSc1ccc(C)cc1	-24.0%	1.1%	-15.6%	-1.4	-1.0	11.7µM*
SMILES	NS1 function inh	Sm TGR block	Pf growth 48h	Shiga inhibitor	Cycloheximide cs	Pf growth 96h
O=C(OCC1COc2ccccc2O1)c1c(F)cccc1F (stereo not given)	-14.0%	3.1%	4.15µM*	51.0	21.2*	?
O=C(C=C1SCCS1)/C=C/c1ccco1	-7.5%	7.08µM*	297.0%	70.7*	36.7*	331.0%
CCCCCn1c(CN2CCN(c3cccc(Cl)c3)CC2)nc2c1c(=O)[nH]c(=O)n2C	-34.9%	-2.1%	13.1µM*	-3.4	-3.9	?
Cc1ccc2nc3ccc(N4CCN(C)CC4)nn3c(=O)c2c1	-0.9%	-8.7%	174.6%	57.3*	32.3*	102.5%
CC(=NC(C)C)C1=C(O)CCC1=O	?	-4.3%	45.1%	2.3	1.6	77.7%
CCOc1ccc(S(=O)(=O)NCCc2c(C)[nH]c3c(Cl)cccc23)cc1C	/	12.4%	/	/	/	/
